These results are taken from ChEMBL document CHEMBL1961873, “Compounds: GSK PKIS; Assays: Nanosyn kinase panel” (2012).

Assay [1] deals with T1, Inhibitor of nuclear factor kappa-B kinase subunit epsilon (Homo sapiens) (UniProt Q14164).
T1 sequence (whole entry): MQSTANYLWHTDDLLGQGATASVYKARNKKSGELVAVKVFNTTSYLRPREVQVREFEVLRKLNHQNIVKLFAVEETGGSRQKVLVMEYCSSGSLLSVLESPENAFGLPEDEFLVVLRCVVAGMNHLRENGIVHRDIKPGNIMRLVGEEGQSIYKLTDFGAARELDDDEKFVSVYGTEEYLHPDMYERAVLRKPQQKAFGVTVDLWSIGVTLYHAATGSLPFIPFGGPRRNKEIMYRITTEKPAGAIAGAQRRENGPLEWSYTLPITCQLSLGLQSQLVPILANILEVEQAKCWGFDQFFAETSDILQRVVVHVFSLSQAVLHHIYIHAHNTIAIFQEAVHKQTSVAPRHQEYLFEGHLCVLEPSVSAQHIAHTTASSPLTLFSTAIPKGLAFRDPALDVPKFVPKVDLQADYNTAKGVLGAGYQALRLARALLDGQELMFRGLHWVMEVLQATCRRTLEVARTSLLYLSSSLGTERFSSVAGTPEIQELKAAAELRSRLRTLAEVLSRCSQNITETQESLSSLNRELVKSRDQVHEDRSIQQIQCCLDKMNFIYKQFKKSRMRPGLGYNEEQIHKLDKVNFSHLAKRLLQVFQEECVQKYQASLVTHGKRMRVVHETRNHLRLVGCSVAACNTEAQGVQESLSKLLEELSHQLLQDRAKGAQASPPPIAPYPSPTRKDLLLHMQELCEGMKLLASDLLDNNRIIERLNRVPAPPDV
The note with it: at 1 µM.

For assay [2], the target named is T2, Serine/threonine-protein kinase Nek1 (Homo sapiens) (UniProt Q96PY6).
T2 sequence (whole entry): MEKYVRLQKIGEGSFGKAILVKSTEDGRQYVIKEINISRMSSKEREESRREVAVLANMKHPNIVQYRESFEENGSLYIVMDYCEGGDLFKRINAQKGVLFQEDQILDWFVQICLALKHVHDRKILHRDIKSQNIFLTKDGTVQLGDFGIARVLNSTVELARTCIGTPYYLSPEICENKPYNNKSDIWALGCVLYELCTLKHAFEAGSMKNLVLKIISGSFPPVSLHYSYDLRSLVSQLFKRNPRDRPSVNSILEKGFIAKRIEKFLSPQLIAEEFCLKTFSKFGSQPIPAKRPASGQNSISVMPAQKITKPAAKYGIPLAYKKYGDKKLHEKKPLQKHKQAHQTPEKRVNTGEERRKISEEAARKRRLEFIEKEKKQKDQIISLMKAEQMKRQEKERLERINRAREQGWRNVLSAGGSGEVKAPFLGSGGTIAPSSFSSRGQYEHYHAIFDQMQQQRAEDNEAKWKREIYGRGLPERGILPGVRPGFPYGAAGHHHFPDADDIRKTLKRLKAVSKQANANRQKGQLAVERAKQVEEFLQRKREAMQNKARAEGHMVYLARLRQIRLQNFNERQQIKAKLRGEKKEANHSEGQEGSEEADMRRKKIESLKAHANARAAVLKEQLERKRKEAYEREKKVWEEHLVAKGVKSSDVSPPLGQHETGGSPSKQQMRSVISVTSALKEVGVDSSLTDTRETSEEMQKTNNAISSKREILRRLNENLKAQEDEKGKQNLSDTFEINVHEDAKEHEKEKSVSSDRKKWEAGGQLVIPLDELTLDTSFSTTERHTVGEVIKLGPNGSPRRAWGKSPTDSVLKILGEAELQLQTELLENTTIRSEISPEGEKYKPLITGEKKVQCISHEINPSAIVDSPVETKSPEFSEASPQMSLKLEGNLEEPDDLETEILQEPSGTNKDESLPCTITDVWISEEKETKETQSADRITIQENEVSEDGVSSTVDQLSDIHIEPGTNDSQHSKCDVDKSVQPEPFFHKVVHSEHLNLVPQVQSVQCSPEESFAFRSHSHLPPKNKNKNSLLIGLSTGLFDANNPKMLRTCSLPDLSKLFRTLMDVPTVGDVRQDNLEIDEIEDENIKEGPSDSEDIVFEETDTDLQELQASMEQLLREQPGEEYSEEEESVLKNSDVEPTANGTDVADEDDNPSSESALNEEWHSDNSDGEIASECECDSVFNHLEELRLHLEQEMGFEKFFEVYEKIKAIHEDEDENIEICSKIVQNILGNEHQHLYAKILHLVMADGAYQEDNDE
Particulars: at 0.1 µM.

Assay [3] concerns the target T2, Serine/threonine-protein kinase Nek1 (Homo sapiens). Particulars: at 1 µM.
Assay [4] deals with T3, Serine/threonine-protein kinase Nek2 (Homo sapiens) (UniProt P51955).
T3 sequence (whole entry): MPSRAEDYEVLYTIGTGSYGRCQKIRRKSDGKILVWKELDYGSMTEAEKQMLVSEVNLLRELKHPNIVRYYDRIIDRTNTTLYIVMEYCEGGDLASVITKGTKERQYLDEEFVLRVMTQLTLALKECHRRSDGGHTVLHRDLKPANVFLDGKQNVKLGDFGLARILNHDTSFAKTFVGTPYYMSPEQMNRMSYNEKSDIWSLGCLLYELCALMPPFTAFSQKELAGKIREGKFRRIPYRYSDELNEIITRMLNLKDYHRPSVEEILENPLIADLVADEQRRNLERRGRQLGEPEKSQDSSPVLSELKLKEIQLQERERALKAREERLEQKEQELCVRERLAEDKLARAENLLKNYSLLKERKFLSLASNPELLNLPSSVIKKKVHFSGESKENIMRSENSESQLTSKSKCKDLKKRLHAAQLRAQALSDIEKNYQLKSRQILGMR
Particulars: at 0.1 µM.

In assay [5] the target is T3, Serine/threonine-protein kinase Nek2 (Homo sapiens). Particulars: at 1 µM.
For assay [6], the target named is Serine/threonine-protein kinase Nek6 (Homo sapiens) (UniProt Q9HC98). Particulars: at 0.1 µM.
Assay [7] shares this target. Particulars: at 1 µM.
Assay [8] addresses Serine/threonine-protein kinase Nek7 (Homo sapiens) (UniProt Q8TDX7). The note with it: at 0.1 µM.
Assay [9] shares this target. Particulars: at 1 µM.
Assay [10] addresses T4, Serine/threonine-protein kinase Nek9 (Homo sapiens) (UniProt Q8TD19).
T4 sequence (whole entry): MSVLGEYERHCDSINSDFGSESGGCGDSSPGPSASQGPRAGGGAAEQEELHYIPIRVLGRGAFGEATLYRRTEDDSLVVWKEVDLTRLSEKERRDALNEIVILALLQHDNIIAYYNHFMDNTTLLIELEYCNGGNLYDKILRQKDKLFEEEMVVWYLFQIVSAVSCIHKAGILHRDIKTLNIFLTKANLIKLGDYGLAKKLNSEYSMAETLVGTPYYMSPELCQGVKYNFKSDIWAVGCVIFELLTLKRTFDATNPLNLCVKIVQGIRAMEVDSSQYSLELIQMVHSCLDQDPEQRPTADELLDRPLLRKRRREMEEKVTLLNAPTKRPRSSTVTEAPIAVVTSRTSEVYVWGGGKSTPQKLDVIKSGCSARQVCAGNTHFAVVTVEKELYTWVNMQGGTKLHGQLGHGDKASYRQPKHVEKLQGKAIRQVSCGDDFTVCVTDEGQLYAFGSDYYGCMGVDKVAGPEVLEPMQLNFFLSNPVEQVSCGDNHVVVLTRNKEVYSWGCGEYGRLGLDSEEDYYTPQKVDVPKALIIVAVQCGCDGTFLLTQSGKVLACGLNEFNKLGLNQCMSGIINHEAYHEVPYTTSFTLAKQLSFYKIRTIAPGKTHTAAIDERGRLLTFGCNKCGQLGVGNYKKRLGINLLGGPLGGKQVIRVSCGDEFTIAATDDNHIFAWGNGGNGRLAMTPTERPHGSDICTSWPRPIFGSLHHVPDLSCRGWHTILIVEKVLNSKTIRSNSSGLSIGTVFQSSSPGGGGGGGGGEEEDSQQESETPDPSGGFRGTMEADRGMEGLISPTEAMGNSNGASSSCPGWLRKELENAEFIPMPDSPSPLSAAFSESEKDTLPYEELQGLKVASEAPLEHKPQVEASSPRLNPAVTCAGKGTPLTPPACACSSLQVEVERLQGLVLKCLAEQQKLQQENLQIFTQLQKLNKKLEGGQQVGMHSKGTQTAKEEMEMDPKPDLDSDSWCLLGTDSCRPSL
Particulars: at 0.1 µM.

Assay [11] has as its target T4, Serine/threonine-protein kinase Nek9 (Homo sapiens). Particulars: at 1 µM.
Assay [12] concerns the target Serine/threonine-protein kinase PLK1 (Homo sapiens) (UniProt P53350). Particulars: at 0.1 µM.
The target is the same in assay [13]. The note with it: at 1 µM.
Assay [14] deals with T5, Dual specificity protein kinase TTK (Homo sapiens) (UniProt P33981).
T5 sequence (whole entry): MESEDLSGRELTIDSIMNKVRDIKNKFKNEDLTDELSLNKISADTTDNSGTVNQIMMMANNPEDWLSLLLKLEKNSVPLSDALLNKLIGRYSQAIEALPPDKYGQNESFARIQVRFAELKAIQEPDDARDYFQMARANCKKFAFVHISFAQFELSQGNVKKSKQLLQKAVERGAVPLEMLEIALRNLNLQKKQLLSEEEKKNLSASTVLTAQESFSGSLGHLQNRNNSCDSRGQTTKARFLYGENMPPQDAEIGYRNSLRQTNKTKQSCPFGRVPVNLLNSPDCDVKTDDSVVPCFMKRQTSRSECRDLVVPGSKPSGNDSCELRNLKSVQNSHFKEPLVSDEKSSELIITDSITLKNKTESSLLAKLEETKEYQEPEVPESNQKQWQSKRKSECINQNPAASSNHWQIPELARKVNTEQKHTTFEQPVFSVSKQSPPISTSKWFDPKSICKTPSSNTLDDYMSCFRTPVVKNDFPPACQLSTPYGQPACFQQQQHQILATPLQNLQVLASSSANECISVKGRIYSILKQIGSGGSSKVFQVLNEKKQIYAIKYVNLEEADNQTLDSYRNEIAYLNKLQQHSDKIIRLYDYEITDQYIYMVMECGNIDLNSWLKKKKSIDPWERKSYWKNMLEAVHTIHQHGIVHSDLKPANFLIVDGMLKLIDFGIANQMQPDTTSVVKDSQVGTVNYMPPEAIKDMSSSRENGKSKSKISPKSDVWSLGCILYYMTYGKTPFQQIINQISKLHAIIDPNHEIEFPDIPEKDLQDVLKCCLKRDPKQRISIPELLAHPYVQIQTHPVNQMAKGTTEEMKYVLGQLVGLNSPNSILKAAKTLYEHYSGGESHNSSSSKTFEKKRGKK
Particulars: at 0.1 µM.

For assay [15], the system named is T6, Receptor-type tyrosine-protein kinase FLT3 (Homo sapiens), P36888 [D835Y].
T6 sequence (whole entry): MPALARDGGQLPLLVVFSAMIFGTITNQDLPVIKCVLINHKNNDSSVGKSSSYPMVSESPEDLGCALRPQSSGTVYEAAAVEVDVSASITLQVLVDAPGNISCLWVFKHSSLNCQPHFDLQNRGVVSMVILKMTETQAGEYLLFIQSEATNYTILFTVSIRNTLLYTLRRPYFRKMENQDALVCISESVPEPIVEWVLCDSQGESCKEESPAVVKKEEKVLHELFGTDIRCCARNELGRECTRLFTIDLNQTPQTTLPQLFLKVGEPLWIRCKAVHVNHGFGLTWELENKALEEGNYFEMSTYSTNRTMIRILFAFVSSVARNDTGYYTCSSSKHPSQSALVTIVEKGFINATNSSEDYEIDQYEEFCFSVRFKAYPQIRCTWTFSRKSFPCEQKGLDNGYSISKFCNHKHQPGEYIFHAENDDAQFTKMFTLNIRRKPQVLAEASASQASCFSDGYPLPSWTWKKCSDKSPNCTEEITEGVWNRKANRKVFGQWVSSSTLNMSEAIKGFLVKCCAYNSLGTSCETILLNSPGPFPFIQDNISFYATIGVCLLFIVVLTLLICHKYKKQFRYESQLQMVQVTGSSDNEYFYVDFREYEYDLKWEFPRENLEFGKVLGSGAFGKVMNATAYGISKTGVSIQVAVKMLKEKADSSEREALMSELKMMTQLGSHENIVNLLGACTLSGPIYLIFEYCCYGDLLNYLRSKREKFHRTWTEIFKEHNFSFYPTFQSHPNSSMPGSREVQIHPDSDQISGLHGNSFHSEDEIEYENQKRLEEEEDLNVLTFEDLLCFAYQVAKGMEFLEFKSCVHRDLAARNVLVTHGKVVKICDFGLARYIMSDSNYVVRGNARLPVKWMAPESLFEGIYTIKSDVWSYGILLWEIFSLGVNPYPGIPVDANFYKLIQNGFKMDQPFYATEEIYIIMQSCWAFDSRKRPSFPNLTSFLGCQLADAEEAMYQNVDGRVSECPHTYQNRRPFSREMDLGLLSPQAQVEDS
The note with it: at 1 µM.

In assay [16] the target is Vascular endothelial growth factor receptor 3 (Homo sapiens) (UniProt P35916). Particulars: at 0.1 µM.
Assay [17] shares this target. The note with it: at 1 µM.
For assay [18], the target named is Macrophage colony-stimulating factor 1 receptor (Homo sapiens) (UniProt P07333). Particulars: at 0.1 µM.
The target is the same in assay [19]. The note with it: at 1 µM.
Assay [20] deals with Tyrosine-protein kinase Fyn (Homo sapiens) (UniProt P06241). The note with it: at 0.1 µM.
Sequence of Tyrosine-protein kinase Fyn (Homo sapiens) (P06241 2-537 limits assumed): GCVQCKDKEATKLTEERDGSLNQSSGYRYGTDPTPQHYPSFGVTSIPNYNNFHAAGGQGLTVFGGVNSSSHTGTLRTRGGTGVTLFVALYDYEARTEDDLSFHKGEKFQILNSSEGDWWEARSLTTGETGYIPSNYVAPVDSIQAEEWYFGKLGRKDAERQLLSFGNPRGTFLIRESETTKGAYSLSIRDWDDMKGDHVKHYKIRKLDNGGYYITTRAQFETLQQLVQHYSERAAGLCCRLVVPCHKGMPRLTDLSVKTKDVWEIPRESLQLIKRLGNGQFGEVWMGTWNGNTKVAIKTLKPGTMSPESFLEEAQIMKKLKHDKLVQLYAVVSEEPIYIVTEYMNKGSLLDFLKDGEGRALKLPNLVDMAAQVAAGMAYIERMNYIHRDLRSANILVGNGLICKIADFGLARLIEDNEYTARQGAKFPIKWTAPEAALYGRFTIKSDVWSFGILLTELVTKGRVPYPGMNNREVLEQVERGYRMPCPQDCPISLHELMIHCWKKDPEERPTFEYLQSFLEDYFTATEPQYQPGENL

Sequence of Serine/threonine-protein kinase PLK1 (Homo sapiens) (P53350 whole entry): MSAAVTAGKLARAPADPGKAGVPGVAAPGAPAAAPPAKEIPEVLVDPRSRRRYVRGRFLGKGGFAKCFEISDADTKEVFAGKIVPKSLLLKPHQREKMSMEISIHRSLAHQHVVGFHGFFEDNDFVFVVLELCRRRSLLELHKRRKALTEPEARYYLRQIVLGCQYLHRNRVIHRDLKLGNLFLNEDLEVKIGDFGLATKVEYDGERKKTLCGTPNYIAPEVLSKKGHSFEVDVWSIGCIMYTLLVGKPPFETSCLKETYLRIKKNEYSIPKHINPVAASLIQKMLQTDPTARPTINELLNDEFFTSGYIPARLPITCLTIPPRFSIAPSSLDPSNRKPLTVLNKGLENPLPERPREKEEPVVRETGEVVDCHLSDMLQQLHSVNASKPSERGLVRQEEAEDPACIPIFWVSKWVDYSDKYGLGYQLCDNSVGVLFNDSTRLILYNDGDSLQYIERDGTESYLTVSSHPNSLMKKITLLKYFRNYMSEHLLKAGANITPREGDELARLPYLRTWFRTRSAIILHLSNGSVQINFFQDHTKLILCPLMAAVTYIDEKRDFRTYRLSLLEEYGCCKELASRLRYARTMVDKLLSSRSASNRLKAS
Sequence of Vascular endothelial growth factor receptor 3 (Homo sapiens) (P35916 whole entry): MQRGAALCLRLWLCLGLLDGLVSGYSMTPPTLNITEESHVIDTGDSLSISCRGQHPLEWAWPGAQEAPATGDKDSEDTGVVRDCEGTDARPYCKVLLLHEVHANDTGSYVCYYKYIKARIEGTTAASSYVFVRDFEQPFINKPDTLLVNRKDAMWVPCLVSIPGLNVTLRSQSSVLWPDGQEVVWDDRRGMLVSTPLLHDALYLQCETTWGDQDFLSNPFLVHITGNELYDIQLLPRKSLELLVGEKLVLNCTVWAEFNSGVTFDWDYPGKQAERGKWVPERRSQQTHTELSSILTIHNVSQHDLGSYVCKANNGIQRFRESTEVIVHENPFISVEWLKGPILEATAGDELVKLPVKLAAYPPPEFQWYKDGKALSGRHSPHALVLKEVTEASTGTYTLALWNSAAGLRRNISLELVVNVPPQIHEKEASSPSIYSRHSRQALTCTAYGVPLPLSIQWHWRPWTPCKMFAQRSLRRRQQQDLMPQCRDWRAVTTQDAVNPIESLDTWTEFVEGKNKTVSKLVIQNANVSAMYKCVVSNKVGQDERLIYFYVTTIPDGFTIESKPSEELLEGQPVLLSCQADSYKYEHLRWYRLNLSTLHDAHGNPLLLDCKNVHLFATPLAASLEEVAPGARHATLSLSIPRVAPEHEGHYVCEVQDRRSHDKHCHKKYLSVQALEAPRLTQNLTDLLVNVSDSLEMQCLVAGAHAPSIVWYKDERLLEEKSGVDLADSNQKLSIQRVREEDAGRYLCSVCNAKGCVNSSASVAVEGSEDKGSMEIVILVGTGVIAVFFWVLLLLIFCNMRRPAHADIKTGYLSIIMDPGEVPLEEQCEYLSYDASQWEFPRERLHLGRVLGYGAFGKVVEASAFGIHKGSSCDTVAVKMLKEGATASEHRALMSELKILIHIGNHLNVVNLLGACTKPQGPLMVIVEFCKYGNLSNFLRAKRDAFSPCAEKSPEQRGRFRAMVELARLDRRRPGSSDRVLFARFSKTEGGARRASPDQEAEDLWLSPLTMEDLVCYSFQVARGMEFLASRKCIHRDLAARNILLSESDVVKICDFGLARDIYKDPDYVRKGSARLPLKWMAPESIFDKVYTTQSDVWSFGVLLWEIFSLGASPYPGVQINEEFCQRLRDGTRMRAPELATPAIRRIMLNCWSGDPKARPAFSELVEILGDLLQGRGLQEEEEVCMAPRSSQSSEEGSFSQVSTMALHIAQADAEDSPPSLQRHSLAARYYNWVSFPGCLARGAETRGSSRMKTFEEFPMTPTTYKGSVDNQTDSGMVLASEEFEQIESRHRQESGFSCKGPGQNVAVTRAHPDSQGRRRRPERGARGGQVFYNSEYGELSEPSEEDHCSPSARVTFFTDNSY
Sequence of Serine/threonine-protein kinase Nek6 (Homo sapiens) (Q9HC98 whole entry): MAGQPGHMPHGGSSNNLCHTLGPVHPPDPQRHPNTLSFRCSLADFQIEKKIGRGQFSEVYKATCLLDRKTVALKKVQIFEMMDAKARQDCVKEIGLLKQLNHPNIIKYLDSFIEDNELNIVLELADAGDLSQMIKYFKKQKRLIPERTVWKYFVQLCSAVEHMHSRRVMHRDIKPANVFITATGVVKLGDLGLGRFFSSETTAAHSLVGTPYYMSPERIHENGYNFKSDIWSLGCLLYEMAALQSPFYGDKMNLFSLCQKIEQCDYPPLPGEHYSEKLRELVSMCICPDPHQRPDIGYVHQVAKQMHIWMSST
Sequence of Serine/threonine-protein kinase Nek7 (Homo sapiens) (Q8TDX7 whole entry, looked up): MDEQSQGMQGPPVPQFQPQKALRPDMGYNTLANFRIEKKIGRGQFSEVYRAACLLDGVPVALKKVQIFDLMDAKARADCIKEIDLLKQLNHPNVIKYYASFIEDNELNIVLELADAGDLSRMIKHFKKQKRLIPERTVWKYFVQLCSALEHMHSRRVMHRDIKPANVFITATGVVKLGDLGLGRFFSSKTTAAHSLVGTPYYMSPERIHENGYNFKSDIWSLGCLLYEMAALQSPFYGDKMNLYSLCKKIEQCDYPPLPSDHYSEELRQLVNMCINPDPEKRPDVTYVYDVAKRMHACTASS
Sequence of Macrophage colony-stimulating factor 1 receptor (Homo sapiens) (P07333 whole entry): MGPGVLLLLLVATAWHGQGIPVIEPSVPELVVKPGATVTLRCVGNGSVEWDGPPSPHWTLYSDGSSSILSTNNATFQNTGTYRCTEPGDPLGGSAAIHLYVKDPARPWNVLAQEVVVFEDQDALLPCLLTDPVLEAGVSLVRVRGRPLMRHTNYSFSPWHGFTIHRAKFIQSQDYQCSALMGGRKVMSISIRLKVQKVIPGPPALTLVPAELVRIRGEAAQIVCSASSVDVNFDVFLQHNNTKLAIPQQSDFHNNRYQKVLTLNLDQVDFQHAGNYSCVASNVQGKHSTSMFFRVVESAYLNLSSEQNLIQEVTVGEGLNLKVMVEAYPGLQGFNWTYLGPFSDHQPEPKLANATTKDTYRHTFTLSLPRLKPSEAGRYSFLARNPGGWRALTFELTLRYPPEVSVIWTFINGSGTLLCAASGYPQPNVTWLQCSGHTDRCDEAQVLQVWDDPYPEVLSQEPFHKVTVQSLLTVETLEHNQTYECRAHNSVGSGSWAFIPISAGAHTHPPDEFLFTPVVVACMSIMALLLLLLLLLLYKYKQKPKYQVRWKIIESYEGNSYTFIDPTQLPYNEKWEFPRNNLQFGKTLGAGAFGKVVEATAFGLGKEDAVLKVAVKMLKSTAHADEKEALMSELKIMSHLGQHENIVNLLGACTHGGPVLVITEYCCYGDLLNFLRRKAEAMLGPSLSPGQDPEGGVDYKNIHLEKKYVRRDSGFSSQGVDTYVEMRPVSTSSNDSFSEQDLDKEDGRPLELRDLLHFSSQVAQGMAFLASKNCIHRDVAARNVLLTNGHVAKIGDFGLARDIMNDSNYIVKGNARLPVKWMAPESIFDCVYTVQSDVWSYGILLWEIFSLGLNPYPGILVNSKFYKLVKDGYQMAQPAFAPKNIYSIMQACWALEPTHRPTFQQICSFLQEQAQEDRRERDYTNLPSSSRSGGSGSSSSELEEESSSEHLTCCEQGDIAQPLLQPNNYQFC

For the compound `CCCNc1cccc(-n2ncc3c(N/N=C/c4ccncc4)ncnc32)c1`, the inhibition – broadly, the relative decrease from the control value, in per cent – in assay [1] is 13.4%; in [2], 0.28%; in [3] it was 7.87%; in assay [4], -1.07%; in assay [5] it was 0.85%; in assay [6] it was 4.08%. In addition, the inhibition in [7] was 2.63%; in assay [8] it was -1.02%; in assay [9], -0.91%; in assay [10] it was 1.01%; in assay [11] it was 0.45%; in assay [12] it was -0.12%. Also, the inhibition in assay [13] came to 0.93%; in assay [14], 4%; in [15], 31.9%; in assay [16], 11.3%; in assay [17] it was 40.7%; in assay [18], 3.81%. Besides, the inhibition amounted to 17.6% in assay [19] and 8.6% in assay [20].
